Assay outcomes from PubChem BioAssay.
HT1080 IDH1KD tx: kills HT-1080 cells with IDH1 knockdown. 2% of 360,000 active. Potency, µM (series often up to 46.1 µM), for the others: top-dose activity, negative = toxicity, most hits filed as cytotoxic. HT-1080 IDH1 knockdown viability, ATP luminescence, 48 h. AID 686971;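 note: potency is the fitted concentration of half-maximal effect; 0% = DMSO wells and -100% = cell-free medium wells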
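HT-1080-IDH1KD cells (IDH1 knocked down), 750/well in RPMI with 5% FBS, treated with compound 48 h at 37 degrees C. Viability by CellTiter-Glo luminescence, normalised to DMSO and no-cell wells; concentration-response curves classed.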
DT40 TDP1 no CPT: qHTS for Inhibitors of human tyrosyl-DNA phosphodiesterase 1 (TDP1): qHTS in cells in absence of CPT. DT40 Tdp1-/- hTDP1 cells, no CPT, ATP luminescence, 48 h. Potency, µM (top dose mostly 46.2 µM), inactives show at the top dose activity change, negative = growth inhibition, usual class: inhibitors. 15% of 420,000 active; note: potency is the fitted concentration of half-maximal effect; nearly all actives have a fitted effect of over 55% in size
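Growth kinetics read by CellTiter-Glo luminescence after ≥48 hr at 37 °C. Cells: DT40 Tdp1-/- stably carrying human TDP1, 400 per well, compound exposure in the absence of CPT (DMSO vehicle).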
uPA surface inh: blocks generation of uPA at the cell surface | 0.31% of 330,000 active | cell surface uPA generation assay, qHTS | Potency, µM (highest dose often 38.3 µM), without a hit: at the highest dose activity change, negative = inhibition, most hits filed as inhibitors; active = well fitted inhibition curve with a large enough effect; inconclusive = small, poorly fitted or top-dose-only effect; inactive = no such curve, though single readings can be large or run the other way; tested in mouse RAW 264.7 cells; note: potency is the fitted concentration of half-maximal effect; nearly all actives have a fitted effect of over 55% in size
HT1080-NT tox: kills 2HG-producing HT-1080-NT fibrosarcoma cells | HT-1080-NT fibrosarcoma viability, CellTiter-Glo ATP luminescence, 48 h | Potency, µM (doses to about 46.1 µM), inactives show at the highest dose activity, negative = less viability, hits mostly cytotoxic | 1.6% of 360,000 active | AID 686970;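 note: NT is the 2HG producing partner of a matched IDH1 knockdown line; potency is the fitted concentration of half-maximal effect; 0% = DMSO-treated cells and -100% = media-only wells without cells; nearly all actives have a fitted effect of over 55% in size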
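A 48-hour cytotoxicity screen used HT-1080-NT cells plated 2 hours before compound delivery. ATP-based CellTiter-Glo luminescence measured viability, normalized to DMSO and no-cell controls.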
IL1B secr inh: inflammasome signaling inhibition, IL-1 beta readout; activity change, % at 57.5 µM; THP-1 LPS/ATP IL-1B secretion, AlphaLISA, 16 h; stronger effect = lower value; 4.7% of 360,000 active; in the data active = activity change below about -50%; inconclusive = mostly about -30% to -49%
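Secreted IL-1B measured by AlphaLISA bead assay after 16 h compound exposure of THP-1 cells; compounds (final up to 57.5 uM) added 1 h before LPS (250 ng/mL) and ATP (1.25 mM) stimulation; lower signal means less secretion.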
DT40 TDP1 CPT: DT40-hTDP1 cell growth loss with CPT; chicken DT40 Tdp1-/-;hTDP1 cells + 20 nM CPT, ATP luminescence, 48 h; Potency, µM (titrated, usually from 46.2 µM), for inactives: at the top dose activity change, negative = growth inhibition, hits mostly inhibitors; 12% of 420,000 active; note: potency is the fitted concentration of half-maximal effect; nearly all actives have a fitted effect of over 55% in size
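Cell growth measured by CellTiter-Glo luminescence after a minimum 48 h, 37 C compound exposure with 20 nM CPT in Tdp1-knockout DT40 cells stably expressing hTDP1, seeded 400/well; qHTS titration format.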
Starred values were filed as active, the others as inactive; ? = inconclusive; . = no result shown; [ ] = remark or other dose. Compounds with a hit are over-represented: about 19% of the library has one in this group of screens. Unless noted, calls come from the whole dose curve; as a rule, active = well fitted curve in the direction sought with a large enough effect; inconclusive = small, poorly fitted or top-dose-only effect, or another doubt; inactive = no such curve, though single readings can be large; an effect the other way counts as inactive or inconclusive. Unless noted, % is set by controls: 0 for no effect and ±100 for the full control effect.

SMILES | HT1080 IDH1KD tx | DT40 TDP1 no CPT | uPA surface inh | HT1080-NT tox | IL1B secr inh | DT40 TDP1 CPT
CCC(CO)NC(=O)C(=O)Nc1c2c(nn1-c1ccc(F)cc1)CSC2 (configuration not stated) | . | 2.6% | . | . | . | -6.1%
CCCCCC1Nc2cc(C(F)(F)F)c(S(N)(=O)=O)cc2S(=O)(=O)N1 (configuration not stated) | . | -0.5% | . | . | . | -1.3%
CN(C)S(=O)(=O)Nc1ccc(Cc2ccncc2)cc1 | 2.9% | -28.5% | . | 5.0% | 10.8 | -12.6%
CC(=O)c1cn(CC(=O)Nc2cccc(C)c2C)c2ccccc12 | ? | 25.9µM* | 2.2% | 0.0% | 29.8 | ?
COc1ccc(-c2nc(N)nc(C(F)(F)F)c2-c2ccccc2OC)c(O)c1 | 0.0% | 23.1µM* | 1.8% | 3.8% | 13.8 | ?
COc1ccc(NC(=O)CSC2=Nc3ccccc3C3=NC(CCC(=O)NCCc4ccccc4)C(=O)N23)c(OC)c1 (configuration not stated) | . | 8.2µM* | . | . | . | 23.1µM*
Cc1ccc(NS(=O)(=O)c2ccc(C(=O)NCc3cccnc3)cc2)cc1 | -7.5% | 14.6µM* | 6.2% | 0.0% | 18.2 | ?
CN(C)CCNC(=O)c1ccc2nc([C@@H]3O[C@H](CO)[C@H](O)[C@H](O)[C@H]3O)[nH]c2c1 | 21.0% | 0.5% | . | 12.7% | -6.2 | 12.9%
COc1ccc(C2C3=C(CC(C)(C)CC3=O)Nc3cc4c(cc32)OCO4)cc1 (configuration not stated) | 15.2% | -9.5% | -0.9% | 6.2% | -60.0* | -0.1%
CC(C)N(Cc1nc(-c2ccc3c(c2)OCO3)no1)Cc1nccn1C | -10.9% | ? | 7.8% | -0.7% | -2.4 | -26.6%
CCNc1nc(N)c(C(=C(C#N)C#N)c2ccccc2)s1 | -23.5% | ? | -11.1% | -15.1% | -74.7* | ?
CCC1=C(OC(=O)c2ccccc2)C(C)(C)C(c2ccccc2)OC1=O (configuration not stated) | 12.0% | 23.1µM* | 6.3% | 16.9% | 15.3 | ?
O=C(CC1C(=O)NCCN1Cc1c(F)cccc1Cl)NCCCN1CCCC1=O (configuration not stated) | 1.0% | 11.0% | 16.2% | -0.8% | 14.6 | 11.0%
NC(=S)n1[nH]c(-c2ccc([N+](=O)[O-])cc2)c(N=Nc2ccc(Cl)cc2)c1=O | 4.11µM* | ? | -4.3% | 2.59µM* | -91.8* | ?
COc1ccc2nc3cc(Cl)ccc3c(Nc3cc(C(C)C)c(O)cc3C)c2c1 | ? | ? | -12.0% | 20.6µM* | -90.1* | 23.1µM*
Cc1cc(C)c(S(=O)(=O)Nc2ccc3c(c2)CCC3)c(C)c1 | ? | 18.4µM* | -14.1% | 23.1µM* | ? | ?
N#CC(C(=S)Nc1ccccc1)c1nc2ccccc2[nH]1 (configuration not stated) | 1.5% | 5.17µM* | -27.6% | -8.3% | 25.9 | 5.17µM*
CCOC(=O)Cc1ccc(NC(=O)c2ccc(C(C)(C)C)cc2)cc1 | ? | 14.6µM* | -15.2% | -29.2% | -56.2* | 18.4µM*
O=C(NNc1ccccc1)C(=O)NNc1ccccc1 | 1.16µM* | ? | -0.1% | -18.1% | -15.3 | -5.8%
Cc1ccccc1C(=O)N=c1sccn1C | -4.2% | 3.26µM* | -7.1% | -0.8% | -0.3 | -1.4%
COc1ccc(-c2nc(N)ncc2-c2ccccc2OC)c(O)c1 | -2.9% | -23.3% | -20.4% | -2.3% | ? | ?
COc1ccccc1CNC(=O)C1CCN(S(=O)(=O)c2ccc3[nH]c(=O)ccc3c2)CC1 | . | -16.9% | . | . | . | -7.5%
COC(=O)C(CCSC)NC(=O)c1cc2c(n(-c3ccccc3)c1=O)CC(C)(C)CC2=O (configuration not stated) | 1.1% | -9.0% | -1.3% | 13.3% | -3.8 | -7.4%
COc1ccccc1CNC(=O)CCC1N=C2c3ccccc3N=C(SCC(N)=O)N2C1=O (configuration not stated) | . | 3.66µM* | . | . | . | 29.1µM*
CCC(c1nnnn1Cc1ccco1)N(CCc1ccccc1)Cc1cc2cc(C)ccc2[nH]c1=O (configuration not stated) | ? | ? | -3.4% | -27.2% | -51.9* | 20.6µM*
SMILES | HT1080 IDH1KD tx | DT40 TDP1 no CPT | uPA surface inh | HT1080-NT tox | IL1B secr inh | DT40 TDP1 CPT
Cc1ccc(NC(=O)Cc2ccc3c(c2)CCCC3)cc1C | -0.6%[9.24 µM] | -20.5% | 10.1% | -23.4% | ? | -29.8%
Cc1ccc(C2c3c(oc4ccccc4c3=O)C(=O)N2c2ccc(C)cn2)cc1 (configuration not stated) | . | -9.9% | . | . | . | 14.6%
CC1CCC(C(C)C)C(OC(=O)CSc2nc(N)cc(=O)[nH]2)C1 (configuration not stated) | -2.9% | ? | . | -1.8% | 25.0 | ?
Cc1ccc(C)c(NC(=S)c2nc3ccccc3s2)c1 | -7.8% | ? | -12.9% | -8.6% | 7.9 | 25.9µM*
O=C(CSc1nc2ccc(Cl)cc2[nH]1)NCCc1ccc(Cl)cc1 | -25.4% | ? | 1.6% | ? | -17.3 | ?
Cn1c(N)c(C(=O)CSc2nnc(NC3CCCCC3)s2)c(=O)n(C)c1=O | -4.4% | ? | 4.2% | -5.1% | 41.1 | ?
O=C(CSc1nnc(-c2ccc(O)cc2)n1Cc1ccccc1)NNC(=O)c1ccc(Br)cc1 | -5.4% | 1.2% | -6.9% | -6.8% | -65.5* | -2.7%
CCOc1cc(/C=C2\COc3ccccc3C2=O)ccc1OCC(=O)N(C)C | 23.1µM* | 10.3µM* | -9.1% | 25.9µM* | -97.8* | ?
O=C(CSc1cn(CCNC(=O)c2c(F)cccc2F)c2ccccc12)NCC1CCCO1 (configuration not stated) | 0.4% | ? | 12.4% | 0.7% | -0.2 | -9.7%
Cc1ccc(C(=O)Nc2nnc(S(=O)(=O)N3CCc4ccccc43)s2)cc1 | . | -25.1% | . | . | . | -24.3%
Nc1c(NCCN2CCOCC2)c2ccccc2oc1=O | 2.3% | 9.2µM* | -1.0% | 0.7% | 28.9 | 5.17µM*
